Compound activity from PubChem.
The sample as a whole holds a higher share of hits than the screen did.
IL1B secr inh – blocks inflammasome-driven IL-1 beta release; THP-1 LPS/ATP IL-1B secretion, AlphaLISA, 16 h; stronger effect = lower value; activity change, % at 57.5 µM; hit rate 4.7% among 360,000; AID 743279; in the data active means activity change below about -50%; inconclusive means mostly about -30% to -49%
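THP-1 cells pretreated 1 hr with compounds (up to 57.5 uM final), then stimulated with LPS (250 ng/mL final) plus ATP (1.25 mM final); secreted IL-1B measured by AlphaLISA after 16 hr, decreased signal indicating inhibition.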
HT1080-NT tox – kills 2HG-producing HT-1080-NT fibrosarcoma cells | HT-1080-NT fibrosarcoma viability, CellTiter-Glo ATP luminescence, 48 h | Potency, µM (highest dose often 46.1 µM), hits mostly cytotoxic | hit rate 1.6% among 360,000 | AID 686970;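 further: NT is the 2HG producing partner of a matched IDH1 knockdown line; nearly all actives have a fitted effect of over 55% in size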
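750 cells/well, RPMI + 5% FBS; 2 h settle, compound pin-transfer, 48 h at 37 degrees C. CellTiter-Glo 10 min RT, luminescence. Normalized to DMSO and media-only wells.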
TDP1 cell CPT – DT40-hTDP1 cell growth loss with CPT | hit rate 12% among 420,000 | Potency, µM (highest dose often 46.2 µM), usual class: inhibitors | chicken DT40 Tdp1-/-;hTDP1 cells + 20 nM CPT, ATP luminescence, 48 h; further: nearly all actives have a fitted effect of over 55% in size
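Chicken DT40 Tdp1-/- cells stably complemented with human TDP1 were seeded at 400 cells/well in medium containing 20 nM camptothecin, exposed to pin-transferred compounds, and grown at 37 °C for at least 48 hr. Viability was read as ATP luminescence.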
HT1080 IDH1KD tx – HT-1080 IDH1 knockdown cell toxicity (counter line) | HT-1080 IDH1 knockdown viability, ATP luminescence, 48 h | Potency, µM (highest dose often 46.1 µM), actives largely listed as cytotoxic | hit rate 2% among 360,000
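Viability of IDH1-knockdown HT-1080 fibrosarcoma cells was assessed by CellTiter-Glo after 48 h at 37 °C with titrated compound; concentration-effect curves were classified by fit quality and response size.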
12-LOX inh – inhibitors of human 12S-lipoxygenase ALOX12; purified 12hLO, xylenol orange hydroperoxide absorbance; hit rate 1.1% among 580,000; P18054; Potency, µM (series often up to 108 µM), usual class: inhibitors
Target sequence (P18054 whole entry, looked up): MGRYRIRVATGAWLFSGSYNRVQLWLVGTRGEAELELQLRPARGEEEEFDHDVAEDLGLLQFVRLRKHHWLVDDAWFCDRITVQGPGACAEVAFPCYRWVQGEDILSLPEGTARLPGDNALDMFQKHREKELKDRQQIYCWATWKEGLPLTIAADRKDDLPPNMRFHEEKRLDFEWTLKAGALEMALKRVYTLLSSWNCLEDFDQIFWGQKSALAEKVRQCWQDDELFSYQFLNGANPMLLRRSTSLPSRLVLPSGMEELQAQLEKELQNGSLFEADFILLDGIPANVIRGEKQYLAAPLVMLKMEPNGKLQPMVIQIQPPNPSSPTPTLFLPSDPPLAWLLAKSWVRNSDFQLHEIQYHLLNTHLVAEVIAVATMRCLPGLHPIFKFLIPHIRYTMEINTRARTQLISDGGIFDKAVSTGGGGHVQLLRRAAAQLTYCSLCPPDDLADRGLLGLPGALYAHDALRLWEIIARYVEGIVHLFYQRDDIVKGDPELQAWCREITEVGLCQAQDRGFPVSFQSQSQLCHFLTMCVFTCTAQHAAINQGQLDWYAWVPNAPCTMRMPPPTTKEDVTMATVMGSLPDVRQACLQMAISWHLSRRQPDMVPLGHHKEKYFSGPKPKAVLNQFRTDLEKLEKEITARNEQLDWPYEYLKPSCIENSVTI
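Purified human 12hLO (150 nM final) in 25 mM Hepes, 0.01% Triton X-100, pH 7.0 was preincubated 15 min at room temperature with compound. Then 40 uM arachidonic acid was added, 30 min. Hydroperoxide was read by Fe-XO absorbance ratio 573/405 nm.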
DT40 TDP1 no CPT – qHTS for Inhibitors of human tyrosyl-DNA phosphodiesterase 1 (TDP1): qHTS in cells in absence of CPT; DT40 Tdp1-/- hTDP1 cells, no CPT, ATP luminescence, 48 h; Potency, µM (series often up to 46.2 µM), hits mostly inhibitors; hit rate 15% among 420,000; further: nearly all actives have a fitted effect of over 55% in size
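Growth of hTDP1-complemented DT40 Tdp1-knockout cells is measured by ATP luminescence after at least 48 hr compound exposure at 37 °C, with DMSO substituting for the 20 nM CPT used in the parallel screen.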
Hits are given with their value; – = inactive; ? = inconclusive; · = no result given; ! = a repeat was not active; [ ] = dose if it differs, or a comment. Unless noted, the call rests on the fitted dose curve; in most records, active means well fitted curve in the direction sought with a large enough effect; inconclusive means small, poorly fitted or top-dose-only effect, or another doubt; inactive means no such curve, though single readings can be large; an effect the other way counts as inactive or inconclusive.

SMILES | IL1B secr inh | HT1080-NT tox | TDP1 cell CPT | HT1080 IDH1KD tx | 12-LOX inh | DT40 TDP1 no CPT
Cc1ccc(NC(=O)C[C@H]2NC(=O)c3ccccc3NC2=O)c(Cl)c1 | · | · | · | · | – | ·
COc1cccc(CN2CCCCC23Cc2ccccc2CNC3=O)n1 (stereo unspecified) | · | · | · | · | –[6.33 µM] | ·
CN(C)c1nc(OCCNC(=O)Nc2ccccc2)nc(N2CCOCC2)n1 | – | – | 23.1µM | – | – | –
COc1ccc(N(C(=O)Cc2cccs2)C(C(=O)NC2CCCCC2)c2cccn2C)cc1OC (stereo unspecified) | – | – | – | – | – | –
CN(C)CCNC(=S)Nc1ccc(-c2nc3ccccc3[nH]2)cc1 | – | – | – | – | – | –
COc1ccccc1-c1cn[nH]c1-c1ccc(OCc2ccccc2)cc1O | -99 | – | – | ? | – | ?
CCOC(=O)N1CCN(C(=O)c2cccc(OC)c2O)CC1 | – | – | – | – | – | –
CN1C(=O)/C(=C\c2cc(N=Nc3ccccc3)ccc2O)SC1=S | – | – | 20.6µM | – | – | 23.1µM
COc1cc(NC(=O)c2noc3c2CCc2ccccc2-3)cc(OC)c1OC | · | · | 7.3µM | · | – | 16µM
Cc1ccc(C(c2sc3nc(-c4ccco4)nn3c2O)N2CCN(Cc3ccccc3)CC2)cc1 (stereo unspecified) | · | · | – | · | – | –
O=C(Nc1ccc2ncccc2c1)c1cccc(Br)c1 | – | – | ? | – | ? | –
CC(NC(=O)COc1ccccc1)C(=O)NCc1ccc(S(N)(=O)=O)cc1 (stereo unspecified) | – | – | – | – | – | –
CN1CCN(CCCNC(=O)C23CCCC=C2N(C2CCCC2)C(=O)CC3)CC1 (stereo unspecified) | · | · | · | · | – | ·
CCc1ccc(N2CCn3c2nc2c3c(=O)n(Cc3ccc(F)cc3)c(=O)n2C)cc1 | · | · | – | · | – | –
CC(C)N(Cc1nccn1C)C(=O)c1cc(COc2ccc3ncccc3c2)on1 | – | ? | ? | – | – | 10µM
CCCCNC(=O)C[C@@H]1C[C@@]2(C(=O)OC)CCCCC=C2N(CCC2=CCCCC2)C1=O | ? | – | ? | – | ? | 18.4µM
CC(=O)c1c(C)[nH]c(C(=O)OCC(=O)N2CCN(c3ccccc3)CC2)c1C | – | – | – | – | – | –
Cc1ccc(NC(=O)CN2CCCN(S(=O)(=O)c3ccc(Br)s3)CC2)cc1 | – | – | 18.4µM | – | – | 18.4µM
CCCCC(CC)CN1CN(CC(CC)CCCC)CC(C)(N)C1 (stereo unspecified) | – | – | 0.16µM | – | – | 0.23µM
CCC(=O)N1CCN(c2nc3c(s2)CC(C(=O)Nc2ccc(OC)c(F)c2)CC3)CC1 (stereo unspecified) | · | · | · | · | 25µM | ·
O=C(CSC1=NCCS1)Nc1ccc2ccccc2c1 | – | – | – | – | – | –
O=C(NCC1COc2ccccc2O1)c1cccc(S(=O)(=O)N2CCN(c3ccccc3)CC2)c1 (stereo unspecified) | – | – | 18.4µM | – | – | 20.6µM
COc1cccc(C(=O)NC2CCN(c3cc(-c4ccc(Cl)cc4)[nH]n3)CC2)c1OC | · | · | · | · | – | ·
CC(C)(C)NC(=O)C(c1ccc(-c2ccccc2)cc1)N(C[C@H]1CC[C@@H]([C@@H]2CC[C@H](CO)O2)O1)C(=O)c1ccc(-c2ccccc2)cc1 (stereo partly specified) | -54.7 | – | ? | ? | · | 14.6µM
O=C(CSc1ncnc2ccccc12)Nc1cccc(C(F)(F)F)c1 | · | · | · | · | – | ·
SMILES | IL1B secr inh | HT1080-NT tox | TDP1 cell CPT | HT1080 IDH1KD tx | 12-LOX inh | DT40 TDP1 no CPT
CCN(CC)S(=O)(=O)c1ccc(NC2c3ccccc3C(=O)N2Cc2ccco2)cc1 (stereo unspecified) | – | – | 21µM | – | ? | 12µM
COc1cc(C2C3=C(COC3=O)Oc3cc4c(cc32)OCO4)cc(OC)c1O (stereo unspecified) | – | 0.46µM | 0.15µM | ? | – | 0.65µM
COc1ccc(-c2cc(-c3cccs3)nc(OC)c2C#N)cc1OC | – | ? | ? | ? | – | 29µM
O=C(O)/C=C/C(=O)NCCN1CCOCC1 | · | · | · | · | – | ·
COc1ccc(Br)cc1C1CC(=O)C(C)C(c2cc(Br)ccc2OC)N1 (stereo unspecified) | – | – | – | – | – | –
CCSc1nnc(NC(=O)CSc2nc3c(c(=O)n2C)SC(C)C3)s1 (stereo unspecified) | – | – | 14.6µM | – | – | 11.2µM
CC(C)c1cc(C(=O)N2CCCC(CCC(=O)N3CCN(c4ccccn4)CC3)C2)no1 (stereo unspecified) | – | – | 23µM | – | – | 23µM
O=C(Nc1cc(S(=O)(=O)N2CCCCC2)ccc1O)c1ccccc1NS(=O)(=O)c1ccc(F)cc1 | -55.6! | ? | – | ? | ? | –
O=C(NCCc1nc2ccccc2n1CCCOc1ccccc1Cl)C1CCCCC1 | · | · | 10µM | · | · | 7.1µM
O=C(Nc1nc2ccccc2n1CCN1CCOCC1)c1cccc([N+](=O)[O-])c1 | · | · | · | · | – | ·
CCOc1ccc(C2CC(=O)NC3=C2C(=O)CCC3)cc1 (stereo unspecified) | – | – | – | – | – | –
CCOC(=O)C1(C)C=C(Nc2cccc(C)c2)C(=O)N1c1ccccc1 (stereo unspecified) | · | · | ? | · | – | 18.4µM
CN(CCCNC(=O)c1cc2c(Cl)nc3ccccc3c2s1)Cc1ccccc1 | -81.6 | 16.4µM | 14.6µM | 16.4µM | ? | 20.6µM
Cc1noc(C)c1C(C)C1=CCCCC1 (stereo unspecified) | · | · | · | · | – | ·
CC1(C(=O)N2CCc3ccccc32)CCCCC(=O)N1 (stereo unspecified) | · | · | · | · | – | ·
CCCNC(=O)N1[C@H](c2cccs2)[C@@H](C)C(=O)[C@@H](C)[C@@H]1c1cccs1 | · | · | – | · | – | ?
CCc1cnc2c(c1SCC(=O)NCc1ccc(C)cc1)c(=O)n(C)c(=O)n2C | · | · | ? | · | – | ?
O=C(COc1ccc2ccccc2c1Br)N1CCCCC1 | – | – | ? | – | · | –
COc1ccccc1N(C)S(=O)(=O)c1ccc(C(=O)N(C)Cc2cccc(OC)c2OC)cc1 | – | – | ? | – | – | 21µM
Cc1ccccc1-c1cc(C(=O)NCc2cccs2)nn1CC1CC(c2cccc([N+](=O)[O-])c2)=NO1 (stereo unspecified) | – | – | ? | – | – | 16µM
Cc1ccc(C(=O)Nc2ccc(C(=O)N/N=C/c3c[nH]c4ccccc34)cc2)cc1 | – | – | ? | ? | – | ?
CCc1ccc(S(=O)(=O)NC(=S)Nc2ccccc2)cc1 | – | – | ? | – | 45µM | ?
